HEK293 tox: HEK 293 cell cytotoxicity | 6.6% of 94,000 active | HEK 293 viability, ATP luminescence (CellTiter-Glo), 48-72 h | AID 1345083 | Potency, µM (doses to about 115 µM), without a hit: at the highest dose activity change, negative = cytotoxicity, hits mostly inhibitors; note: nearly all actives have a fitted effect of over 60% in size
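Pintool-delivered compounds were incubated with HEK 293 cells (250 cells/well) at 37 degree Celsius for 48 or 72 hr. ATP-dependent luminescence (CellTiter-Glo) then reported remaining viable cells.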
FLuc inh: Photinus pyralis luciferase inhibition; purified P. pyralis luciferase, luminescence, biochemical; AID 1347043; 2.5% of 76,000 active; Potency, µM (highest dose often 115 µM), actives largely listed as inhibitors; note: nearly all actives have a fitted effect of over 65% in size
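Inhibitors were tested against purified firefly luciferase in a biochemical, low-substrate format (both substrates at 10uM) and luminescence measured with a CCD imager.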
NPR1 antag: antagonists of human natriuretic peptide receptor Npr1; P16066; HEK293 hNpr1 GloSensor cGMP, ANP-stimulated luminescence; Potency, µM (top dose mostly 46.3 µM), inactives show at the highest dose activity change, negative = inhibition, actives largely listed as inhibitors; 1.6% of 76,000 active; calls by dose curve; note: nearly all actives have a fitted effect of over 60% in size
Target sequence (P16066 whole entry, looked up): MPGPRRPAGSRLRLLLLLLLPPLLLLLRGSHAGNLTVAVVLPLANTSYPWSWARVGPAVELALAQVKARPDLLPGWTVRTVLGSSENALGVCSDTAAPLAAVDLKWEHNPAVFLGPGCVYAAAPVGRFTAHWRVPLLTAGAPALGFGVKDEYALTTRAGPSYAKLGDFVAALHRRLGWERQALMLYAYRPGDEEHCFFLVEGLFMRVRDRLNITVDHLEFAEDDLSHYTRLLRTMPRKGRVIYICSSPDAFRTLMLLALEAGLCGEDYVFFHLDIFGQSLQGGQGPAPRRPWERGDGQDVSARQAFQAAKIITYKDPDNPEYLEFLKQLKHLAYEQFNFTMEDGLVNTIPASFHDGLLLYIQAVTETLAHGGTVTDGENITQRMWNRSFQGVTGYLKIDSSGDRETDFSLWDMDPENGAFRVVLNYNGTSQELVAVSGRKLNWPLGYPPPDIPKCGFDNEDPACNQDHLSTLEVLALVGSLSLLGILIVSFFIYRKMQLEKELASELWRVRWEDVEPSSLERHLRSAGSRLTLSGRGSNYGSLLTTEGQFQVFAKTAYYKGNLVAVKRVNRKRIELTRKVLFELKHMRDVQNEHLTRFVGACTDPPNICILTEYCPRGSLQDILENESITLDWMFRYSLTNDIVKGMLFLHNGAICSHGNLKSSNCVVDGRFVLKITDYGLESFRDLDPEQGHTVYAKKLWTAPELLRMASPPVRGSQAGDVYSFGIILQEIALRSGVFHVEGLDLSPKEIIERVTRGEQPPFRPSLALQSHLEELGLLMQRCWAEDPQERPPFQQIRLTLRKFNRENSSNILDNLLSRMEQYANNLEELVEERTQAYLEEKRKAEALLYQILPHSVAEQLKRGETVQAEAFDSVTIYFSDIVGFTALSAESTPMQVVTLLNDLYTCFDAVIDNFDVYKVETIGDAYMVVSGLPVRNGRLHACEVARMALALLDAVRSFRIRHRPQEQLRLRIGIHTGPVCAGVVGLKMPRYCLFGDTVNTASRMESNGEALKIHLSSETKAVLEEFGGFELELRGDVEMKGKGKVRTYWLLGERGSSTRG
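Compound pre-incubated 30 min at room temperature on GloSensor-loaded HEK293 cells stably carrying hNpr1 and the pGS-40F cGMP biosensor. Stimulation uses hNppA at 0.1 nM final; luminescence is taken at baseline and 20 min post-agonist.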
NIH3T3 tox: kills NIH 3T3 cells; Potency, µM (series often up to 96.7 µM), without a hit: at the top dose activity change, negative = cytotoxicity, most hits filed as inhibitors; NIH 3T3 viability, CellTiter-Glo ATP luminescence, 48-72 h; 4.3% of 94,000 active; AID 1345082; note: nearly all actives have a fitted effect of over 55% in size
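Cells were seeded at 400 per well, treated with pin-transferred compound, and kept 48 or 72 hr at 37 °C before CellTiter-Glo addition and luminescence imaging of cellular ATP.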
* marks the source's active call; other numbers are inactive results; i = inactive; ? = inconclusive; / = no result given; [ ] = dose if it differs, or a comment. Compounds with a hit are over-represented: about 11% of the library has one in this group of screens. Unless noted, calls come from the whole dose curve; as a rule, active = well fitted curve in the direction sought with a large enough effect; inconclusive = small, poorly fitted or top-dose-only effect, or another doubt; inactive = no such curve, though single readings can be large; an effect the other way counts as inactive or inconclusive. % is set by controls: 0 for no effect and ±100 for the full control effect; potency is the fitted concentration of half-maximal effect.

SMILES | HEK293 tox | FLuc inh | NPR1 antag | NIH3T3 tox
O=C1NC(=NC2CCCCC2)C2(CCCN(CC3CCCCC3)C2)N1c1cc(F)cc(F)c1 (stereo not drawn) | ? | / | / | 28µM*
O=C1COCC2(CN(Cc3ccsc3)C2)CN1Cc1cccc(OC(F)(F)F)c1 | 63µM* | i | -19%[70.6 µM] | 45µM*
CCCNC(=O)N1CCC(O)(c2csc(CN3CCc4ccccc4C3)n2)CC1 | ? | i | 4%[70.6 µM] | -13%[174 µM]
CC1(C)[C@H](Cc2cc(COc3ccccc3)on2)C[C@@H]1NC(=O)COc1ccccc1 | 50µM* | i | ? | 63µM*
Cc1nn(-c2ccc(C(F)(F)F)cc2)c(C)c1[C@@H]1C=C[C@@H](NC(=O)CCCC(=O)O)C1 | -6% | i | -1% | -3%
COCCNc1ncc(-c2cccc(F)c2)c2c1OCC2 | ? | 79µM* | -1%[70.6 µM] | ?
O=C(Nc1cccc(F)c1)Nc1cccc(-c2nnc3n2CCCC3)c1 | -2% | i | -3% | i
CN(C)C[C@@H]1CN(S(C)(=O)=O)C[C@H]1NC(=O)C1(c2ccccc2)CCCC1 | -5% | i | -3% | i
Cc1ccccc1-c1cc(-c2cn[nH]c2)c2cncn2c1 | ? | i | -23%[70.6 µM] | 71µM*
CCC(=O)N1CCc2c(C(=O)Nc3cc(OC)cc(OC)c3)cccc21 | -4% | i | -1% | i
O=C(NCc1ccc(F)cc1)c1cc(-c2ccc(Cl)cc2Cl)c2cccn2n1 | ? | / | / | -29%
Cn1ccc(C(=O)N2CC(COc3ccccc3)C3(C2)CN(c2ccccc2)C3)n1 (stereo not drawn) | ? | i | -1%[70.6 µM] | 100µM*
O=C(NC1CCCC1)c1csc(N2CCN(c3ccccc3F)CC2)n1 | ? | i | ? | 25µM*
CCN(CC)Cc1nc(C2(O)CCN(Cc3ccccc3O)CC2)cs1 | -24%[172 µM] | i | 2%[70.6 µM] | ?
COc1ccc(C2(C(=O)NCc3ccc(C(F)(F)F)cc3)CCOCC2)cc1 | ? | / | / | -24%
CCCNC(=O)N1CCC(Cc2ccc(CCNC(C)=O)cc2)CC1 | 45µM* | / | / | ?
O=C(Nc1cc(-c2ccccn2)nn1-c1ccccc1)c1ccc(Cl)nc1 | -18% | / | / | ?
Cc1cc(Cn2cc3c4c(cccc42)[C@H](CC(C)C)N[C@H](C(=O)O)C3)no1 | -11%[172 µM] | i | 2%[70.6 µM] | -14%[138 µM]
CC(C)c1ccccc1OCC(=O)c1ccc2c(c1)N(CC(=O)N1CCCCC1)C(=O)CO2 | ? | i | -3% | ?
O=C(CCCc1ccccc1)N1CCC(Cc2nc(-c3ccncc3)n[nH]2)CC1 | ? | i | ? | ?
CN(c1ccccc1)c1cc(=O)c2ccnc(Nc3cccnc3)c2o1 | ? | i | ? | 10µM*
COc1cccc(-c2cc(C(=O)NCC3CCCCC3)c3cnn(C)c3n2)c1 | 40µM* | / | / | ?
Cc1ccc(-c2cc(N3CCCN(C(=O)C(C)Oc4ccccc4)CC3)n[nH]2)cc1C (stereo not drawn) | ? | i | -19% | ?
O=c1n(-c2ccc(C(F)(F)F)cc2)nc2n1CCN(Cc1ccccn1)C2 | ? | ? | 5% | ?
COc1ccc(NC(=O)c2ccc(-c3nnc4ccc(NC(=O)C5CC5)cn34)cc2)cc1 | 8% | i | -4% | i
SMILES | HEK293 tox | FLuc inh | NPR1 antag | NIH3T3 tox
O=C(NC1CC1)c1ccccc1OC1CN(Cc2ccncc2)C1 | ? | i | 0% | 2%
Cc1ccc(CCN2CCC3(Cc4ccccc4CN([S+](C)(=O)[O-])C3)C2)cc1 (stereo not drawn) | ? | / | / | -30%
Cc1ccc(C)c(NC(=O)C2CCN(C(=O)c3ncn4c3COC(c3ccc(F)cc3)C4)CC2)c1 (stereo not drawn) | -14% | 28µM* | -17% | -19%
O=C(NCc1cccnc1)c1nc(-c2ccc(Cl)nc2)c2ccccn12 | 79µM* | / | / | ?
CC1(COc2ccccc2)COc2ccc(C(=O)Nc3ccc4[nH]ccc4c3)cc2N1 (stereo not drawn) | 45µM* | ? | ? | 35µM*
COc1ccc2nc3n(c2c1)[C@@H](CNS(=O)(=O)c1ccc(F)cc1)COC3 | -29%[172 µM] | i | 0%[70.6 µM] | ?
Cc1cc(F)ccc1OC1CN(Cc2ccc(C(F)(F)F)cc2)C1 | 100µM* | i | -21%[70.6 µM] | ?
CN(c1ccccc1)c1ccc2nnc(-c3ccccn3)n2n1 | ? | ? | 2%[70.6 µM] | ?
Clc1ccc(CN2CCOC[C@H](Oc3cccnc3)C2)cc1 | ? | i | -13%[70.6 µM] | ?
O=C(CC1CCCCC1)N1CCC2(CC1)CC(N(Cc1ccc(F)cc1)C1CC1)CCO2 (stereo not drawn) | 50µM* | i | 3% | ?
O=C(Nc1ccccc1)c1cnc2n1CCN(Cc1ccc3[nH]ccc3c1)CC2 | 100µM* | i | -2%[70.6 µM] | 89µM*
COc1ccc(Nc2ccnc(N3CCCC(C(=O)NCc4cccc(F)c4)C3)n2)cc1 (stereo not drawn) | 13µM* | / | / | 16µM*
O=C1OCCCN1CCNc1ccc(-c2nc(-c3ccccc3F)no2)cn1 | ? | 35µM* | -25% | -37%
Cc1ccc(Nc2ccnc(N3CCC(NC(=O)c4ccccc4C)CC3)n2)cc1 | 35µM* | / | / | 25µM*
Cc1cc(NC(=O)C2CCN(C(=O)c3ncn4c3COC(c3ccc(F)cc3)C4)CC2)ccc1F (stereo not drawn) | -13% | 22µM* | -4% | -12%
Cc1ccc([S+](=O)([O-])N2CCCC(C(=O)N3CCC(N4Cc5cccn5C4=O)CC3)C2)cc1 (stereo not drawn) | 45µM* | / | / | ?
CN1CCCC2(C1)CN(Cc1cccnc1)c1ccc(C(=O)Nc3ccc(F)cc3)cc12 (stereo not drawn) | ? | i | 3%[70.6 µM] | ?
COc1ccc(-c2ccc(C(=O)NCc3cccc(F)c3)cc2)nn1 | ? | / | / | -25%
CCN(Cc1ccccc1)C(=O)CCC[C@H]1NC[C@@H]2CC1CN(Cc1ccccc1)C2 | ? | i | -18% | ?
CC1=C[C@@H](CN2CCN(C)CC2)[C@H](C(C)C)C[C@H]1Cc1nnc(-c2ccccc2F)o1 | 45µM* | i | 1%[70.6 µM] | ?
Cc1cccc(S(=O)(=O)N2CCCC(Cn3c(C)nc4cccnc43)C2)c1 (stereo not drawn) | ? | i | -25% | ?
CCCn1c(C)cnc1CC1CCN(C(=O)NCCc2ccccc2)CC1 | 1% | i | 2% | -17%
COc1ccc(CN2Cc3[nH]cnc3C[C@H]2C(=O)NC2CCCCC2)c2ccccc12 | ? | i | -19%[70.6 µM] | 63µM*
CCOCC1(C)COc2ccc(C(=O)Nc3cccnc3)cc2N1 (stereo not drawn) | ? | i | 6%[70.6 µM] | -14%[138 µM]
